Assay results reported in PubChem BioAssay (NCI).
The panel holds about 83,000 compounds, 20% with a hit somewhere; the sample as a whole holds those more often.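 Negative percent growth values reflect cell death: -40 means 40% of the cells present at the start died, and -100 means all died.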 Calls of active or inactive are those of the source. How the source made its calls: active means growth percent below 10; inactive means the rest.

The molecules below were run on HOP-92 NSCLC (assay: NCI-60 one-dose screen, 48 h (100 = growth as untreated, 0 = no growth, -100 = all killed)). Settings: 10 µM unless noted.

SMILES | growth
O=C(O)C1CN(c2cccc(Cl)c2)N(c2cccc(Cl)c2)C1=O (stereo not given) | 101% (inactive)
COc1ccc2c(c1)c(-c1ccc(-c3cn(C)c4ccc(OC)cc34)[nH]1)cn2C | -7.36% (active)
CCN1CCN(CC(=O)Nc2nc3ccc(NCc4ccc(Br)cc4)cc3s2)CC1 | 40.9% (inactive)
CC(C)c1ccc(-n2c(=S)[nH]c3sc4c(c3c2=O)CCC(=O)C4)cc1 | -6.71% (active)
Cc1nc2sc(C(=O)Nc3cccc(Cl)c3)c(N)c2cc1C(O)c1ccccc1 (stereo not given) | 77.2% (inactive)
Cc1cscc(C)c1=S | 108% (inactive)
COc1ccc(C2=NN(C(=O)c3cc(OC)c(OC)c(OC)c3)C(c3ccc(N(C)C)cc3)C2)cc1 (stereo not given) | 21.6% (inactive)
CN(C)c1ccc(/C=C2/C=C(c3ccccc3)OC2=O)cc1 | 98.2% (inactive)
CN1CCN(c2ccc3c(c2)nc(NNC(=O)c2cnccn2)c2cccn23)CC1 | 65.5% (inactive)
CN(CCC#N)c1ccc(/C=C2\NC(=O)NC2=O)cc1 | 79.2% (inactive)
COc1ccc(C(c2cc(OC)c(OC)c(OC)c2)N2CCCC2)cc1 (stereo not given) | 85.5% (inactive)
O=C(/C=C/c1ccc(Br)cc1)c1ccc(-n2cc(CN3CCN(c4cc5c(cc4F)c(=O)c(C(=O)O)cn5C4CC4)CC3)nn2)cc1 | 84.6% (inactive)
CCOC(=O)n1cc(-c2nonc2-c2cn(C)c3ccccc23)c2ccccc21 | 54.4% (inactive)
CCOC(=O)c1n[nH]n2c1nc(=O)c1cnn(C)c12 | 103% (inactive)
C#CC#CC#CC#CC#CC#CC#CC#CCC1OCC(COC(=O)O[C@@H](C(=O)O[C@H]2C[C@@]3(O)[C@@H](OC(=O)c4ccccc4)[C@@H]4[C@]5(OC(C)=O)CO[C@@H]5C[C@H](O)[C@@]4(C)C(=O)[C@H](OC(C)=O)C(=C2C)C3(C)C)[C@@H](NC(=O)c2ccccc2)c2ccccc2)O1 (stereo not given in full) | 58.2% (inactive)
